Bioassay records as filed in PubChem.
Most compounds without a hit are left out; they make up all but 12% or so of the library.
ROMK mod = modulates human ROMK potassium channel activity. P48048. AID 1918. 130,000 tested, 2% active. B-score at 10 µM. Tet-inducible ROMK, thallium flux fluorescence; actives lie on both sides;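 active = signal ratio slope over the read window, or its plate-corrected B-score, at least 3 SD from the plate mean, either direction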;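 note: B-score of the F/F0 ratio slope over 7 to 12 s after thallium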
m-calpain inh = blocks pig calpain II enzyme activity; purified calpain II, fluorogenic peptide substrate, 30 min; inhibition, % at 16 µM; 220,000 tested, 0.37% active; AID 1236;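 active = inhibition above about 50%, limit read from the data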
Lmaj promast = inhibitors of Leishmania major promastigote growth | Leishmania major promastigotes, resazurin fluorescence viability | inhibition, % at 10 µM | 200,000 tested, 9% active | AID 1063; in the data active = inhibition above about 50%;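 note: promastigotes grown with compound for 44 hours at 28 °C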
Cl transport mod = modulators of human KCC2 chloride dependent transport; KCC2 cells, thallium flux FluoZin-2 fluorescence; B-score of Tl+ flux slope (higher = more flux/activation; lower = inhibition) at 10 µM; 190,000 tested, 2.2% active;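 active = thallium flux slope and its plate-corrected score both differing from the plate sample mean at a set confidence after two filtering rounds, in either direction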;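 note: slope of fluorescence scaled to starting intensity during 10 to 20 s after thallium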
Target sequence (Q9H2X9 whole entry, looked up): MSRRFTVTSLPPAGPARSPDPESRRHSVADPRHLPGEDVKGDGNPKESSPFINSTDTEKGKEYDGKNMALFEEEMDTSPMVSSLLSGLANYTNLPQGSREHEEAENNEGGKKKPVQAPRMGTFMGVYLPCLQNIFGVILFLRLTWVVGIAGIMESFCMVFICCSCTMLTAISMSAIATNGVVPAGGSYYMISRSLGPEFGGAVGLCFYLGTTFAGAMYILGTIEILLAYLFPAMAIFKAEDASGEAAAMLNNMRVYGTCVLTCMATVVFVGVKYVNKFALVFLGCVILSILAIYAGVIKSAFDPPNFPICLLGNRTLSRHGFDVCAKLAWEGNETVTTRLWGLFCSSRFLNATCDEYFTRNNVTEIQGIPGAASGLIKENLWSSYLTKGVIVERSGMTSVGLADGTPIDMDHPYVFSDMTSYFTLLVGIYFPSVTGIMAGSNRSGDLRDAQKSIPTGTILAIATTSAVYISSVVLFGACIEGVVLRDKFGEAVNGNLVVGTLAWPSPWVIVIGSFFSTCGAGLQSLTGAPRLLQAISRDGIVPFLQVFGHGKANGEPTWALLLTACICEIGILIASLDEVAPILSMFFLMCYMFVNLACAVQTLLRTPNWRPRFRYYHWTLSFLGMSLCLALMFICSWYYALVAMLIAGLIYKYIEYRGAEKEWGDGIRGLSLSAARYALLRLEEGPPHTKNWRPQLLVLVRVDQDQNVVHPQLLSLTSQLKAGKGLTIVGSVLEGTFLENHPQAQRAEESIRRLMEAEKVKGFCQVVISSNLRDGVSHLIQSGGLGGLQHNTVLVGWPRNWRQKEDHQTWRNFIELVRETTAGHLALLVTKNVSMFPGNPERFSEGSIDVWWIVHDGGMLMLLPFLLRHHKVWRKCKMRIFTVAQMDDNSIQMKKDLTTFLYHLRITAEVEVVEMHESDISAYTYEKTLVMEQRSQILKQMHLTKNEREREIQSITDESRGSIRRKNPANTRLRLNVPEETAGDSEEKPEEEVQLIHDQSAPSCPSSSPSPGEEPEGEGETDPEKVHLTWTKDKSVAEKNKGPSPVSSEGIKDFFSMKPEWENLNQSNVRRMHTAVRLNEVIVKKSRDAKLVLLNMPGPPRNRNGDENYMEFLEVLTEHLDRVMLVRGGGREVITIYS
WT yeast gro inh = growth inhibition of WT yeast, mitochondrial fusion screen | AID 1362 | 190,000 tested, 2.1% active | mitochondrial fusion phenotypic screen, WT strain | inhibition, % at 10 µM; in the data active = inhibition above about 58%; tested in S. cerevisiae
L major 1uM = inhibitors of Leishmania major promastigote growth, repeat at 1 uM; inhibition, % at 1 µM; AID 1258; shares compounds with Lmaj promast; L. major promastigote growth, resazurin fluorescence, 48 h; 1,100 tested, 13% active;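 active = inhibition above about 50% in both repeat tests, limit read from the data; inconclusive = one repeat under the set limit, the other over it; inactive = both repeats under the set limit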
KCC2 sec1 = KCC2 (human) modulation, secondary assay; shares compounds with Cl transport mod; HEK293-KCC2, thallium flux, FluoZin2 fluorescence; active compounds read high; normalised thallium flux (F/F0 slope) at 10 µM; 3,700 tested, 15% active;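 active = thallium flux slope above the same plate's solvent-only control mean plus 3 SD; inconclusive = the two replicate wells disagree; inactive = no significant difference from solvent-only control wells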
KCC2 bumet counter = thallium flux persisting under bumetanide in KCC2 cells, counter-screen secondary assay; 3,700 tested, 49% active; normalized thallium flux at 10 µM; shares compounds with Cl transport mod; AID 1714; HEK293-KCC2 + bumetanide/ouabain, thallium flux FluoZin2; active compounds read high;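 active = thallium entry rate above the same plate's blocked-transporter control wells by more than 3 SD; inconclusive = the two repeat wells disagree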;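 note: raw slope of fluorescence over initial fluorescence between 10 and 20 s after thallium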
KCC2 sec2 = KCC2 (human) modulation, second secondary assay; shares compounds with Cl transport mod; HEK293-KCC2, thallium flux FluoZin2 fluorescence; actives lie on both sides; F/F0 rise rate, 10–20 s post-thallium; normalized thallium flux at 10 µM; 3,700 tested, 23% active; AID 1715;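 active = thallium flux slope more than 3 SD above or below the plate's solvent-only control mean, mostly below; inconclusive = the two repeat wells disagreed; inactive = no significant shift from solvent-only controls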
HEK counter1 = parental HEK flux effect, counter-screen; 3,700 tested, 46% active; HEK293 parental cells, thallium flux FluoZin2, ouabain; baseline-ratio fluorescence slope, 10–20 s after thallium; shares compounds with Cl transport mod; thallium flux rate (normalised fluorescence) at 10 µM;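 active = thallium flux rate significantly above the same plate's solvent-only control wells, beyond their mean plus 3 SD; inconclusive = the two replicate wells gave conflicting results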
KCC2 ouabain = confirmation of human KCC2 modulators with ouabain. raw Tl+ flux slope (below DMSO = inhibition, above = activation) at 10 µM. 3,700 tested, 48% active. shares compounds with Cl transport mod. HEK293-KCC2, thallium flux FluoZin2 fluorescence; bidirectional: low = inhibitor, high = activator. AID 1717;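 active = thallium flux slope beyond 3 SD from same-plate DMSO control mean in most replicates, usually higher, sometimes lower; inconclusive = repeat tests gave conflicting results; inactive = no significant difference from controls in most replicates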;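 note: slope of initial-normalized fluorescence between seconds 10 and 20 after thallium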
HEK counter2 = acts in parental HEK cells, second KCC2 counter-screen; shares compounds with Cl transport mod; HEK293 parental, thallium flux FluoZin-2 fluorescence slope; thallium flux slope at 10 µM; 3,700 tested, 33% active; AID 1718;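 active = thallium flux slope above the same plate's solvent-control mean plus 3 SD in both duplicate wells; inconclusive = duplicate wells that disagreed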;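 note: run without ouabain in cells lacking the KCC2 cotransporter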
ROMK retest = human ROMK channel modulation, retest confirmation. shares compounds with ROMK mod. ROMK thallium flux, fluorescence ratio; active compounds read low. normalized thallium flux (F/F0 slope) at 10 µM. 3,000 tested, 54% active. AID 1917;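 active = Flux at 10 µM at least 3 SD below or above vehicle control mean in one or both replicates; inconclusive = no clear call, values can overlap the other calls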
Numbers stand for hits; . = inactive; ? = inconclusive; / = no result shown.

SMILES	ROMK mod	m-calpain inh	Lmaj promast	Cl transport mod	WT yeast gro inh	KCC2 sec1	KCC2 bumet counter	KCC2 sec2	HEK counter1	KCC2 ouabain	HEK counter2	others
COc1ccc(CN(Cc2ccccn2)C(=O)CN2C(=O)COc3ccccc32)cc1	.	.	.	-2.77	.	.	.	0.0241	.	0.0167	.
O=S(=O)(CC(CN1CCCCC1)N1CCCCC1)c1ccc2ccccc2c1 (configuration not stated)	-5.8	.	99	.	.	/	/	/	/	/	/	L major 1uM=?;ROMK retest=0.059
Cc1cc(C(=O)COC(=O)c2ccc(N)cc2)c(C)n1-c1c(C)n(C)n(-c2ccccc2)c1=O	.	.	.	.	.	/	/	/	/	/	/
Cc1c(-n2c(SCC(=O)O)nnc2-c2ccccc2Cl)c(=O)n(-c2ccccc2)n1C	/	.	.	.	.	.	.	.	.	.	?
c1coc(CNc2c3c(nc4ncnn24)CCC3)c1	.	.	.	.	.	/	/	/	/	/	/
CC(C)CN1C2CCCC1CC(NC(=S)NCc1ccco1)C2 (configuration not stated)	.	.	.	.	.	/	/	/	/	/	/
CCn1c(C(=O)N2CCCC(C(=O)NCCc3ccc(C)cc3)C2)cc2sccc21 (configuration not stated)	.	.	.	.	.	/	/	/	/	/	/
CN(CCOc1ccc(Cl)cc1)c1ccc(S(=O)(=O)N2CCCCC2)cn1	-4.39	.	.	.	.	/	/	/	/	/	/	ROMK retest=?
CCOP(=O)(c1ccccc1)c1nc(-c2ccccc2C)oc1NCc1ccccc1 (configuration not stated)	/	.	/	.	/	/	/	/	/	/	/
COc1ccc(CSCCc2n[nH]c(=S)n2-c2ccccc2)cc1C	/	.	.	54.8	.	.	0.0294	.	0.0234	.	.
Cc1ccc(C(C)C)c(OCc2nn(CC(=O)c3ccc(Cl)cc3)c3[n+]2CCCCC3)c1	-7.5	.	98	.	.	/	/	/	/	/	/	L major 1uM=.;ROMK retest=0.049
COc1ccccc1CNC(=O)CSc1ccc(-c2cccs2)nn1	.	.	75.0	-4.26	.	.	.	.	.	0.0154	.
CC(C)CCN(C)C1CCN(S(=O)(=O)c2cccc(C(F)(F)F)c2)CC1	-2.9	.	93	.	.	/	/	/	/	/	/	L major 1uM=80;ROMK retest=.
CCN1C=C(Cc2ccc(OC)cc2)C2=C(C1)C(c1ccc(OC)cc1)C(C#N)=C(N)O2 (configuration not stated)	/	.	100	.	.	/	/	/	/	/	/	L major 1uM=.;ROMK retest=?
CCN(CC)S(=O)(=O)c1ccc(N2CCCC2)c(NS(=O)(=O)c2ccc(OC)cc2)c1	.	.	.	.	.	/	/	/	/	/	/
O=C(CN(CCc1ccccc1)C(=O)Cn1nnc(-c2cccs2)n1)NCc1ccco1	/	.	.	-4.08	.	.	.	0.0238	.	?	.
COC1=C/C(=C/c2c(N)n3nc(-c4ccc(C)cc4)sc3nc2=O)C=CC1=O	.	.	73.6	9.79	.	.	0.0629	?	0.083	?	0.024
CCCCCCCCCC(=O)NNC(=O)c1c(O)c2ccccc2n(CCC)c1=O	.	.	.	3.9	.	.	0.0099	.	0.0092	.	.
FC(F)(F)c1nnc(-c2ccccc2)nc1Sc1ccc(Cl)cc1	/	.	.	.	.	/	/	/	/	/	/
COc1ccc2cc(Br)ccc2c1CC(=O)NC1CC(C)(C)NC(C)(C)C1	-2.9	.	100	/	.	/	/	/	/	/	/	L major 1uM=.;ROMK retest=0.067
O=C(NC(=S)N1CCc2ccccc21)C1CCC1	.	.	.	14	.	.	0.025	.	0.018	?	0.016
Nc1cc(=O)[nH]n1C1CCCCC1	/	.	.	.	.	/	/	/	/	/	/
CC(C)CCNC(=O)COC(=O)/C=C/c1ccc2ccccc2n1	.	.	.	-3.95	.	.	.	0.0238	.	0.0135	.
Nc1c(S(=O)(=O)c2ccccc2)c2nc3ccccc3nc2n1C1CC1	.	.	.	.	.	/	/	/	/	/	/
CC(=O)Nc1ccc(N/C(N)=N/c2nc(C)cc(C)n2)cc1	.	.	.	.	.	/	/	/	/	/	/
SMILES	ROMK mod	m-calpain inh	Lmaj promast	Cl transport mod	WT yeast gro inh	KCC2 sec1	KCC2 bumet counter	KCC2 sec2	HEK counter1	KCC2 ouabain	HEK counter2	others
CCOC(=O)c1ccc(C(=O)OCC)c(NC(=S)Nc2ccc([N+](=O)[O-])cc2OC)c1	/	.	.	10	.	0.013	0.031	.	0.024	0.033	0.014
CN1C(=O)N(C)c2ccc(C=O)c3cccc1c23	-3.4	.	.	.	.	/	/	/	/	/	/	ROMK retest=0.068
CS(=O)(=O)c1ccc(S(=O)CC(=O)OCc2ccccc2)c([N+](=O)[O-])c1 (configuration not stated)	-5.3	.	57	/	.	/	/	/	/	/	/	L major 1uM=.;ROMK retest=0.053
CC(=O)NCCn1c(SCC(=O)NCc2ccco2)nc2ccccc2c1=O	/	.	.	.	.	/	/	/	/	/	/
C/C(=N\Nc1nc2ccccc2s1)c1cccs1	.	.	.	.	.	/	/	/	/	/	/
CN(CC(=O)NC(=O)NCc1ccccc1)Cc1cccc(Cl)c1Cl	.	.	.	.	.	/	/	/	/	/	/
CC1Cc2ccccc2N1C(=O)CSc1nnc(Cc2ccccc2)n1CCc1ccccc1 (configuration not stated)	-3.9	.	51	.	.	/	/	/	/	/	/	L major 1uM=.;ROMK retest=0.062
CSc1nc2[nH]c3c(c2c2ncnn12)CCCC3	.	.	.	.	.	.	.	.	.	.	.
S=c1[nH]nc(-c2cc(-c3ccccc3)n[nH]2)n1/N=C/c1ccc(Cl)cc1	/	.	/	.	/	/	/	/	/	/	/
O=C1c2ccccc2C(Nc2ccc(S(=O)(=O)N3CCCCCC3)cc2)N1Cc1ccco1 (configuration not stated)	/	.	.	-5.5	.	.	.	.	.	0.016	.
CC(=O)c1c(C)nn(C(C)CC(=O)O)c1C (configuration not stated)	/	.	.	.	.	/	/	/	/	/	/	ROMK retest=.
S=c1[nH]nc(-c2ccco2)n1/N=C/C=C/c1ccccc1	.	.	.	7.01	.	.	0.0331	.	0.0157	.	0.0179
O=C(NC(=S)Nc1cccc2ncccc12)c1cccs1	.	.	.	8.21	.	?	0.0346	.	0.0163	0.0248	0.0183
